Key:
Conditions in all cases: concentration: 1 μM, replicates: in singlicate; n = 1
JNK2 = test system: T1, JNK2
T1 construct: gene MAPK9

JNK3 = test system: T2, JNK3
T2 construct: gene MAPK10

KIT-autoinhibited = test system: KIT-autoinhibited
KIT = test system: KIT
LATS1 = test system: LATS1
LATS2 = test system: LATS2
LCK = test system: LCK
LIMK1 = test system: LIMK1
LIMK2 = test system: LIMK2
LKB1 = test system: T3, LKB1
T3 construct: gene STK11

LOK = test system: T4, LOK
T4 construct: gene STK10

LRRK2 = test system: LRRK2
LTK = test system: LTK
LYN = test system: LYN
LZK = test system: T5, LZK
T5 construct: gene MAP3K13

MAK = test system: MAK
MAP3K15 = test system: MAP3K15
MAP3K1 = test system: MAP3K1
MAP3K2 = test system: MAP3K2
MAP3K3 = test system: MAP3K3
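Further: KINOMEscan kinase panel screen.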

SMILES	%Inh (JNK2) [%]	%Inh (JNK3) [%]	%Inh (KIT-autoinhibited) [%]	%Inh (KIT) [%]	%Inh (LATS1) [%]	%Inh (LATS2) [%]	%Inh (LCK) [%]	%Inh (LIMK1) [%]	%Inh (LIMK2) [%]	%Inh (LKB1) [%]	%Inh (LOK) [%]	%Inh (LRRK2) [%]	%Inh (LTK) [%]	%Inh (LYN) [%]	%Inh (LZK) [%]	%Inh (MAK) [%]	%Inh (MAP3K15) [%]	%Inh (MAP3K1) [%]	%Inh (MAP3K2) [%]	%Inh (MAP3K3) [%]
CN1C(=O)C(Nc2ccccc2)=C(c2ccccc2)C1=O [SB-300079]	0	0	17	0	0	0	0	0	0	13	0	0	0	0	0	0	0	0	21	0
Cc1cccc(-c2cc(-c3c[nH]nc3-c3ccccn3)ccn2)c1 [GW679395]	66	73	0	35	0	3	78	0	13	0	0	10	4	0	12	33	0	5	6	0
Cc1cc(Nc2nc(-c3cccc(C)n3)nc3ccccc23)ccn1 [GW872411]	14	0	2	0	0	0	0	0	0	0	0	0	0	0	0	0	0	0	0	0
CCS(=O)(=O)c1ccc(OC)c(Nc2ncc(-c3ccc(F)cc3)o2)c1.Cl [GW591947]	21	0	0	17	0	0	13	0	0	0	0	0	0	0	0	80	0	0	0	0
Cc1c(Cn2c(C)nn3c(=O)cc(N4CCO[C@H](C)C4)nc23)cccc1C(F)(F)F [GSK2373690]	27	17	0	13	0	0	15	5	0	0	0	31	0	0	0	0	26	7	2	0
CC(C)(C)c1ccc(C(=O)Nc2cn3cc(-c4ccccc4)ccc3n2)cc1	0	0	0	92.6	0	0	8	10	0	15	0	0	0	0	0	11	22	0	0	2
Nc1nc(N)c2nc(-c3ccccc3)[nH]c2n1 [SKF-12778]	14	8	5	21	0	0	19	0	3	0	14	18	5	3	0	3	12	9	26	13
COc1cccc(-n2cnc3c(N)ncnc32)c1 [SKF-97416]	27	8	23	12	8	1	10	0	7	60	4	63	0	8	33	10	22	29	35	22
COc1ccc(CNC(=O)NC2CCN(c3ccnc(Nc4ccc(F)cc4)n3)C2)cc1 (centres unmarked) [GSK1379706]	9	13	3	39	22	27	16	0	29	13	0	23	15	0	71	30	12	2	0	0
COc1cc(OC)cc(-c2cc3cnc(N)nc3nc2NC(=O)NC(C)(C)C)c1	0	0	0	0	0	34	0	0	0	0	13	0	0	0	0	0	0	0	0	13

From article PMC5540273 (PLoS ONE, 2017)
